Screening results (PubChem)
Shown are actives, neighbours in structure and some others; about 1.3% of the full set was active somewhere.
S1P3 antag: antagonists of human S1P3 receptor. Q99500. CHO S1P3 NFAT-BLA reporter, FRET fluorescence, antagonist mode. inhibition, % at 4.98 µM. 170,000 compounds, 0.27% hits. AID 485;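 active = inhibition above the plate cutoff, the mean inhibition of test wells on that plate plus 3 SD, cut at about 28% in these data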;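 note: cells challenged with S1P at its EC80 of 0.8 µM; blue over green emission ratio from cleaved BLA substrate after 4 h stimulation; 0% = S1P-stimulated wells and 100% = unstimulated DMSO-only wells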
Target sequence (Q99500 whole entry, looked up): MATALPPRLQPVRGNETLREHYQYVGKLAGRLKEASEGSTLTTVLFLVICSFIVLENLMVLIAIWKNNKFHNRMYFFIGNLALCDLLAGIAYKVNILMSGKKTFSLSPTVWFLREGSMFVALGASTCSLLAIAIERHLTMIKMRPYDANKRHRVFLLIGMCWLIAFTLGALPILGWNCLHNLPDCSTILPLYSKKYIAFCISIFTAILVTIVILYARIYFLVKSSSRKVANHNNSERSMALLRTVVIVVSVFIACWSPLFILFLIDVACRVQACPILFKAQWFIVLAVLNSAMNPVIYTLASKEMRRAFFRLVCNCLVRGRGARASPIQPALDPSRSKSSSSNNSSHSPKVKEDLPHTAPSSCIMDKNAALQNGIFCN
Calpain2 inh: calpain II (pig) inhibition; inhibition, % at 16 µM; 220,000 compounds, 0.37% hits; AID 1236; purified calpain II, fluorogenic peptide substrate, 30 min;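 active = inhibition above about 50%, limit read from the data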
S1P4 ag: agonists of human S1P4 receptor | O95977 | S1P4-expressing cell line, agonist reporter assay | activation, % at 4.98 µM | 220,000 compounds, 0.35% hits; in the data active = activation above about 11%;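 note: 0% = DMSO vehicle and 100% = reference agonist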
S1P4 antag: antagonists of human S1P4 receptor; S1P4-expressing cells, antagonist mode, reporter read-out; inhibition, % at 4.98 µM; 220,000 compounds, 0.26% hits; AID 1510; in the data active = inhibition above about 29%;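 note: 0% = wells stimulated with agonist and 100% = vehicle wells without agonist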
PERK inhibitor: human PERK inhibition, primary cell-based screen; inhibition, % at 5.6 µM; Q9NZJ5; 220,000 compounds, 0.17% hits; AID 1416; CHO PERK-DD fusion, SEAP luminescence translation reporter;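 active = inhibition above the mean inhibition of all tested compounds plus 3 SD, set separately per screening campaign, cut at about 2.9% in these data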;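 note: PERK kinase domain activated by AP20187 dimerizer at 100 nM; 0% = DMSO with dimerizer and 100% = rapamycin at 8.4 µM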
S1P4 ag conf: confirmation of human S1P4 receptor agonists; shares compounds with S1P4 ag; S1P4 agonist cell-based reporter assay; activation, % at 4.98 µM; 740 compounds, 7% hits; in the data active = activation above about 12%;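 note: 0% = vehicle and 100% = full reference agonist response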
S1P1 agonist: human S1P1 agonism as S1P4 agonist counter-screen; 740 compounds, 4% hits; shares compounds with S1P4 ag; S1P1 agonist cell-based assay, activation; activation, % at 4.98 µM; in the data active = activation above about 21%;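 note: 0% = vehicle wells and 100% = reference agonist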
* hit, by the source's call; i = inactive; · = no result given.

SMILES	S1P3 antag	Calpain2 inh	S1P4 ag	S1P4 antag	PERK inhibitor	S1P4 ag conf	S1P1 agonist
CCN1CCN(c2cc(C)c3cc(NC(=O)c4cccs4)ccc3n2)CC1	0	0	56*	11	-2	-3	-8
COc1ccc(Cl)cc1NC(=S)NNC(=O)C1(C)CC1(Cl)Cl (stereo not drawn)	-51	15	-2	-15	-1	·	·
CSc1cccc(CN2CCCC(CO)(Cc3cccc(Cl)c3)C2)c1 (stereo not drawn)	-5	1	-2	-7	0	·	·
O=C(c1ccco1)c1cn(CC(=O)N2CCCCCC2)c2ccccc12	-16	27	1	3	0	·	·
O=c1cc(NCCc2ccccc2)c2ccccc2o1	-1	-27	1	-10	0	·	·
O=C(c1ccc2c(c1)OCCO2)N1CCN(c2ccc([N+](=O)[O-])cc2)CC1	-8	7	-2	-4	2	·	·
O=C(COC(=O)c1cccc(C(F)(F)F)c1)NCc1ccccc1	-10	-4	23*	-1	1	-1	7
Cc1ccc(NC2=C(N3CCOCC3)C(=O)c3ccccc3C2=O)cc1	·	24	-2	-4	3.2*	·	·
COc1cc(NC(=O)CSc2nc(C)c(C)c(C)n2)cc(OC)c1	-6	8	0	-29	0	·	·
COc1ccc2c(c1OC)C(=O)OC2Nc1ccccc1S(=O)(=O)C(F)F (stereo not drawn)	1	13	17*	-32	0	0	3
Cn1cc(Br)c(-c2cccc(N3C(=O)CCCC3=O)c2)n1	-12	9	-1	5	1	·	·
CCOc1ccc(-c2cc3nc(C4CCN(C(=O)OC(C)(C)C)CC4)c(C(=O)O)cn3n2)cc1	-6	-87	126*	2	1	-2	-8
O=C(NC1CCC(O)CC1)c1ccc(-c2ccc([N+](=O)[O-])cc2)o1 (stereo not drawn)	-25	2	-1	8	0	·	·
CCc1nc(SCC#N)c(C#N)cc1C	-10	-64	23*	-10	1	1	4
CCOC(=O)C1CCN(c2ncnc3c2oc2ccc(Cl)cc23)CC1	-6	-53	187*	-1	0	-2	-1
Nc1ccc2c3c(cccc13)C(=O)N(c1ccccc1)C2=O	3	-96	1	-5	1	·	·
C=CCN1C(=O)/C(=c2\sc3nc(=O)c(Cc4ccccc4)nn3c2=O)c2ccccc21	-4	-15	27*	-7	1	-1	1
Cc1ccccc1OCCCn1c(CO)nc2ccccc21	-16	26	0	-17	0	·	·
CCn1nc(C)c(Br)c1C(=O)Sc1ccccc1Cl	2	-15	2	-11	1	·	·
CCc1ccccc1NC(=O)Nc1cc(F)ccc1F	-11	-7	0	-10	0	·	·
CC1(C)CC(N=Cc2c(O)n(Cc3ccc4c(c3)OCO4)c(=O)c3ccccc23)CC(C)(C)N1	-8	-17	0	-11	-1	·	·
CC(=O)c1ccc(NC2=C(N3CCOCC3)C(=O)c3ccccc3C2=O)cc1	·	13	-1	-4	2	·	·
CCN(CC)CCOC(=O)c1ccc(NC(=O)C(C)NC(=O)C23CC4CC(CC(C4)C2)C3)cc1 (stereo not drawn)	14	3	3	-14	-1	·	·
COc1ccccc1NC(=O)CN(Cc1ccco1)C(=O)c1cc2ccccc2o1	-2	-3	2	-4	0	·	·
CC(C)c1csc(CN2CCN(Cc3ccc(F)c(F)c3)C(CCO)C2)n1 (stereo not drawn)	-2	30	42*	-9	-1	-2	-5
SMILES	S1P3 antag	Calpain2 inh	S1P4 ag	S1P4 antag	PERK inhibitor	S1P4 ag conf	S1P1 agonist
Cc1c(/C=C/C(=O)c2ccccc2)cnn1C	·	8	0	-9	0	·	·
Cc1ccc(Oc2nc3c(C)cccn3c(=O)c2/C=C(\C#N)C(N)=O)cc1	2	-22	20*	-6	-1	-1	-8
O=C(CN1CCOCC1)Nc1scc2c1c(=O)oc1ccccc12	-3	-29	23*	5	1	-2	-6
Cc1ccc(NC(=O)COC(=O)CN2C(=O)COc3ccccc32)cc1	·	17	29*	-15	0	-2	3
O=C(O)c1ccc(N2C(=O)/C(=C/C=C/c3ccccc3)SC2=S)cc1	1	-6	15*	0	1	-2	0
CC(C)(C)c1ccc(C(=O)NCC(=O)OCc2ccc([N+](=O)[O-])cc2)cc1	-4	25	14*	-9	0	-2	-7
Cn1c(SCC(=O)NNC(=O)c2ccc(Cl)cc2)nnc1-c1cccnc1	-4	-5	1	-8	1	·	·
Cc1cc(=O)c2ccccc2n1CC(=O)NCc1ccccc1	3	-19	19*	-24	-1	-1	-2
CC(C)c1ccc(/C=C/C(=O)Nc2ccc(CN3CCOCC3)cc2)cc1	-3	-24	0	-10	0	·	·
O=C(CNc1cc(S(=O)(=O)N2CCOCC2)ccc1N1CCCC1)NCc1ccco1	-3	-25	-1	14	0	·	·
Cc1nc(-c2cccc(NS(=O)(=O)c3cccc4ccccc34)c2)cs1	·	2	12*	4	0	-2	4
CC(NC(=O)C12CC3(C)CC(C)(CC(C)(C3)C1)C2)C(=O)O (stereo not drawn)	1	-26	0	5	1	·	·
CCc1cccc(Nc2cc(C)nc3ncnn23)c1	10	-10	156*	0	1	-3	-4
Cc1c(Nc2scc(-c3ccccc3)[n+]2-c2ccccc2)c(=O)n(-c2ccccc2)n1C	-10	2	-1	-8	0	·	·
Fc1ccc(-c2nnc3ccccn23)cc1	-5	-6	29*	1	1	-2	2
O=C1CCC(=O)N1c1nc2nc(-c3ccccc3)cc(=O)n2[nH]1	·	-29	0	-8	1	·	·
CCN1C(=O)CS/C1=N\S(=O)(=O)c1ccc(Cl)cc1	-83	6	2	-8	1	·	·
NC(=O)CS(=O)(=O)c1ccc(Cl)cc1	2	12	25*	-10	0	-2	-3
CC(C)OCCCN1C=C2C(=O)C(C)(OC(=O)CCc3ccccc3)C(=O)C=C2C=C1c1ccc(C#N)cc1 (stereo not drawn)	·	-35	·	·	·	·	·
Cc1cccc(-n2c(=O)c(C#N)cc3c(=O)n4ccccc4nc32)c1	·	i	14*	-12	0	17*	22*
COc1ccc(N2CCN(C(=O)NCc3ccc(OC)c(Cl)c3)CC2)cc1	-23	-12	16*	-4	1	-2	-11
CC(C)CCNC(=O)C(=O)Nc1ccccc1	-5	-16	-2	20	2	·	·
O=C(N/N=C/c1cccc(C(F)(F)F)c1)c1cc2c(s1)-c1ccccc1CC2	·	-317	45*	-16	0	-1	1
Cc1c(N=NC2=C(O)CC(C)(C)CC2=O)c(=O)n(-c2ccccc2)n1C	-7	30	0	0	1	·	·
CCOC(=O)c1cc(NC(=O)c2ccc(OC)cc2)c(=O)oc1-c1ccccc1	·	-7	22*	13	0	-2	10
CCC(C)NCCCOc1ccc([N+](=O)[O-])cc1 (stereo not drawn)	5	-6	58*	8	0	-2	-8
